Data as given in the supplement of paper PMC12494721.
Structures can show the parent of a compound that is named as a salt.

Assays:
Settings in all cases: incubation time: 27 h, anaerobic, 37 °C;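 for the amine columns active = adjusted P below 0.05 in both replicates with a change the same way and a mean fold change under 0.8 or over 1.25; inactive = the rest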
[1] = test system: Clostridium sporogenes DSM 1664; experiment: growth (OD595) fold change vs plate DMSO controls (fold change (ratio)); higher = more growth
Summary of the method: (§1)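 Anaerobic 27 h, 37 °C mGAM 96-well cultures were shaken, then read for absorbance at 595 nm. Values were blank-subtracted and corrected for compound background using 20 µM compound solutions in water. A calibration factor of 5 converted them to OD. Growth is the fold change versus the median of plate DMSO controls. Fold changes above 1.5 were set to NA, and values are the mean of 2 biological replicates.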

Escherichia coli IAI1 [2] = experiment: as above
Summary of the method: as §1

[3] = test system: Klebsiella aerogenes DSM 30053; experiment: as above
Summary of the method: as §1

[4] = test system: Ruminococcus gnavus DSM 108212; experiment: as above
Summary of the method: as §1

[5] = test system: Klebsiella aerogenes DSM 30053; experiment: fold change of Histamine concentration vs plate DMSO controls (fold change (ratio)); higher = more amine produced, active = hit call of the paper (significant change in both replicates, either direction)
Summary of the method: (§2)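 In 80 µL wells, cultures of four gut bacterial strains in mGAM started at OD 0.1 before a 1:1 dilution and grew anaerobically at 37 °C for 27 h. Compounds were added to 20 µM final, except sweeteners at 50 µM final. After extraction of whole cultures with cold acetonitrile/methanol plus 0.1% formic acid and centrifugation, amines were measured by LC–triple-quadrupole MS in dynamic MRM mode against external calibration curves, with within-batch drift correction. Values give fold change over DMSO controls on the same plate, averaged across 2 biological replicates.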

[6] = test system: Clostridium sporogenes DSM 1664; experiment: fold change of Tryptamine concentration vs plate DMSO controls (fold change (ratio)); higher = more amine produced, active = hit call of the paper (significant change in both replicates, either direction)
Summary of the method: as §2

[7] = test system: Ruminococcus gnavus DSM 108212; experiment: as above
Summary of the method: as §2

Escherichia coli IAI1 [8] = experiment: fold change of Putrescine concentration vs plate DMSO controls (fold change (ratio)); higher = more amine produced, active = hit call of the paper (significant change in both replicates, either direction)
Summary of the method: as §2

[9] = test system: Klebsiella aerogenes DSM 30053; experiment: as above
Summary of the method: as §2

Escherichia coli IAI1 [10] = experiment: fold change of Cadaverine concentration vs plate DMSO controls (fold change (ratio)); higher = more amine produced, active = hit call of the paper (significant change in both replicates, either direction)
Summary of the method: as §2

[11] = test system: Klebsiella aerogenes DSM 30053; experiment: as above
Summary of the method: as §2

[12] = test system: Ruminococcus gnavus DSM 108212; experiment: fold change of 2-Phenylethylamine concentration vs plate DMSO controls (fold change (ratio)); higher = more amine produced, active = hit call of the paper (significant change in both replicates, either direction)
Summary of the method: as §2

Structure (SMILES) | growth [1] | growth (Escherichia coli IAI1 [2]) | growth [3] | growth [4] | fold change of Histamine concentration [5] | fold change of Tryptamine concentration [6] | fold change of Tryptamine concentration [7] | fold change of Putrescine concentration (Escherichia coli IAI1 [8]) | fold change of Putrescine concentration [9] | fold change of Cadaverine concentration (Escherichia coli IAI1 [10]) | fold change of Cadaverine concentration [11] | fold change of 2-Phenylethylamine concentration [12]
Cc1cc(C(C)(C)C)c(O)c(C)c1CC1=NCCN1 [Oxymetazoline hydrochloride] (20 µM) | 0.934 | 1.02 | 0.987 | 0.978 | 0.947 (inactive) | 1.03 (inactive) | 1.01 (inactive) | 0.983 (inactive) | 0.958 (inactive) | 0.968 (inactive) | 1.01 (inactive) | 0.996 (inactive)
C[C@H]1O[C@@H](O[C@H]2[C@@H](O)C[C@H](O[C@H]3[C@@H](O)C[C@H](O[C@H]4CC[C@@]5(C)[C@H](CC[C@@H]6[C@@H]5C[C@@H](O)[C@]5(C)[C@@H](C7=CC(=O)OC7)CC[C@]65O)C4)O[C@@H]3C)O[C@@H]2C)C[C@H](O)[C@@H]1O [Digoxin] (20 µM) | 1.14 | 0.971 | 0.995 | 0.945 | 1.05 (inactive) | 1 (inactive) | 1.02 (inactive) | 1.01 (inactive) | 0.999 (inactive) | 0.992 (inactive) | 0.991 (inactive) | 1.03 (inactive)
CN1CCN(C2=Nc3cc(Cl)ccc3Nc3ccccc32)CC1 [Clozapine] (20 µM) | 1.01 | 0.997 | 0.984 | 0.688 | 1.01 (inactive) | 1.02 (inactive) | 0.947 (inactive) | 1.02 (inactive) | 0.989 (inactive) | 0.889 (inactive) | 1 (inactive) | 0.92 (inactive)
CCCC(=O)N1CCCN(c2nc(N)c3cc(OC)c(OC)cc3n2)CC1 [Bunazosin hydrochloride] (20 µM) | 1.05 | 1.05 | 1 | 1.06 | 1.04 (inactive) | 1.02 (inactive) | 1 (inactive) | 0.989 (inactive) | 0.996 (inactive) | 0.996 (inactive) | 0.984 (inactive) | 1.03 (inactive)
CNC(C)CCC=C(C)C (stereo unspecified) [Isometheptene mucate] (20 µM) | 0.966 | 0.977 | 1.01 | 1.24 | 1.09 (inactive) | 0.944 (inactive) | 1.01 (inactive) | 0.979 (inactive) | 1.04 (inactive) | 1.01 (inactive) | 1.02 (inactive) | 0.954 (inactive)
CC(C)=CCOc1ccc(/C=C/C(=O)c2ccc(OCC=C(C)C)cc2OCC(=O)O)cc1 [Sofalcone] (20 µM) | 0.713 | 0.964 | 0.98 | 0.927 | 1 (inactive) | 0.425 (active) | 0.669 (active) | 1.01 (inactive) | 1 (inactive) | 1.03 (inactive) | 0.992 (inactive) | 0.689 (inactive)
CCOC(=O)C1=C(C)NC(C)=C(C(=O)OC)C1c1cccc([N+](=O)[O-])c1 (stereo unspecified) [Nitrendipine] (20 µM) | 1.04 | 1.01 | 1.02 | 1.06 | 1.08 (inactive) | 0.947 (inactive) | 0.911 (inactive) | 1.09 (inactive) | 0.993 (inactive) | 1.01 (inactive) | 1.01 (inactive) | 0.913 (inactive)
CC1(C)S[C@@H]2[C@H](NC(=O)[C@H](NC(=O)N3CCNC3=O)c3ccccc3)C(=O)N2[C@H]1C(=O)O [Azlocillin sodium salt] (20 µM) | 0 | 0.726 | 1.16 | 0 | 0.875 (inactive) | 0.0279 (active) | 0.0374 (active) | 0.965 (inactive) | 1.07 (inactive) | 1.87 (active) | 1.02 (inactive) | 0.0385 (active)
OC[C@H]1OC(O)[C@H](O)[C@@H](O)[C@@H]1O (stereo partly specified) [Glucose/Dextrose] (50 µM) | 1.15 | 0.989 | 1.01 | 1.19 | 1.03 (inactive) | 1.01 (inactive) | 0.971 (inactive) | 0.982 (inactive) | 0.872 (inactive) | 1.11 (inactive) | 1.09 (inactive) | 0.935 (inactive)
CN1CCOC(c2ccccc2)c2ccccc2C1 (stereo unspecified) [Nefopam hydrochloride] (20 µM) | 1.09 | 1 | 0.963 | 1.09 | 0.855 (inactive) | 1.1 (inactive) | 1.02 (inactive) | 1.03 (inactive) | 0.94 (inactive) | 0.943 (inactive) | 1.03 (inactive) | 1.03 (inactive)
NC(=O)NS(=O)(=O)c1ccc(N)cc1 [Sulfacarbamide] (20 µM) | 0.977 | 1.02 | 0.993 | 0.94 | 1.04 (inactive) | 0.967 (inactive) | 1 (inactive) | 1.01 (inactive) | 1.02 (inactive) | 1 (inactive) | 1.01 (inactive) | 0.972 (inactive)
CCC(=O)OCC(=O)[C@@]1(OC(=O)CC)[C@@H](C)C[C@H]2[C@@H]3CCC4=CC(=O)C=C[C@]4(C)[C@@]3(Cl)[C@@H](O)C[C@@]21C [Beclomethasone dipropionate] (20 µM) | 1.19 | 0.997 | 1.04 | 1.22 | 1 (inactive) | 1.01 (inactive) | 0.937 (inactive) | 0.954 (inactive) | 1.01 (inactive) | 1.02 (inactive) | 0.995 (inactive) | 0.921 (inactive)
C[C@@H](NCCCc1cccc(C(F)(F)F)c1)c1cccc2ccccc12 [Cinacalcet hydrochloride] (20 µM) | 0.918 | 1.02 | 1.03 | 1.2 | 0.977 (inactive) | 0.995 (inactive) | 0.807 (inactive) | 1.11 (inactive) | 1.01 (inactive) | 0.693 (inactive) | 0.999 (inactive) | 0.946 (inactive)
CCCC(CCC)C(=O)O [Valproic acid] (20 µM) | 1.23 | 1.01 | 0.99 | 0.931 | 0.977 (inactive) | 1.07 (inactive) | 1.11 (inactive) | 0.943 (inactive) | 0.971 (inactive) | 0.999 (inactive) | 0.999 (inactive) | 1.1 (inactive)
O=C(NCCNCC(O)COc1ccc(O)cc1)N1CCOCC1 (stereo unspecified) [Xamoterol hemifumarate] (20 µM) | 1.1 | 0.989 | 0.983 | 1 | 1.06 (inactive) | 0.992 (inactive) | 0.889 (inactive) | 1.03 (inactive) | 1.03 (inactive) | 1 (inactive) | 0.986 (inactive) | 0.868 (inactive)
CC(C)(C)NC[C@@H](O)COc1cccc2c1CCCC2=O [(+) Levobunolol hydrochloride] (20 µM) | 1.08 | 0.974 | 1.11 | 0.903 | 0.936 (inactive) | 1.05 (inactive) | 1.04 (inactive) | 1.04 (inactive) | 0.985 (inactive) | 0.994 (inactive) | 0.999 (inactive) | 1.02 (inactive)
C=CC1=C(C(=O)O)N2C(=O)[C@@H](NC(=O)/C(=N\O)c3csc(N)n3)[C@H]2SC1 [Cefdinir] (20 µM) | 0 | 0 | 0.757 | 0 | 1.22 (inactive) | 0.0307 (active) | 0.04 (active) | 0.208 (active) | 0.979 (inactive) | 0.77 (inactive) | 1.03 (inactive) | 0.0439 (active)
NC12CC3CC(CC(C3)C1)C2 [Adamantamine fumarate] (20 µM) | 0.99 | 1.02 | 0.991 | 0.942 | 0.988 (inactive) | 0.971 (inactive) | 1.09 (inactive) | 0.924 (inactive) | 0.993 (inactive) | 1.03 (inactive) | 1.09 (inactive) | 1.23 (inactive)
NS(=O)(=O)c1cc2c(cc1Cl)N=CNS2(=O)=O [Chlorothiazide] (20 µM) | 1.05 | 1.06 | 1.03 | 0.966 | 1.05 (inactive) | 0.97 (inactive) | 0.998 (inactive) | 1.05 (inactive) | 1.03 (inactive) | 0.97 (inactive) | 1.01 (inactive) | 1.01 (inactive)
C[C@]12CCC(=O)C=C1CC[C@@H]1[C@@H]2C(=O)C[C@@]2(C)[C@H]1CC[C@]2(O)C(=O)CO [Cortisone] (20 µM) | 1.15 | 0.978 | 1 | 1.23 | 0.991 (inactive) | 0.974 (inactive) | 1.01 (inactive) | 1 (inactive) | 1 (inactive) | 0.994 (inactive) | 1.01 (inactive) | 1.03 (inactive)
C=CCN1CCCC1CNC(=O)c1cc2nn[nH]c2cc1OC (stereo unspecified) [Alizapride hydrochloride] (20 µM) | 1.09 | 1.01 | 1.05 | 1.09 | 1 (inactive) | 0.964 (inactive) | 1.02 (inactive) | 0.994 (inactive) | 0.988 (inactive) | 0.998 (inactive) | 0.99 (inactive) | 1 (inactive)
O=C(c1ccccc1)c1ccc2n1CCC2C(=O)O (stereo unspecified) [Ketorolac tromethamine] (20 µM) | 0.909 | 1.04 | 0.976 | 0.993 | 1.04 (inactive) | 1.08 (inactive) | 1.03 (inactive) | 1.15 (inactive) | 1.03 (inactive) | 1.07 (inactive) | 0.995 (inactive) | 0.994 (inactive)
C[C@H](CCc1ccccc1)NC[C@H](O)c1ccc(O)c(C(N)=O)c1 [Dilevalol] (20 µM) | 1.02 | 0.978 | 1.11 | 1.1 | 0.929 (inactive) | 1.04 (inactive) | 0.98 (inactive) | 1.02 (inactive) | 1.01 (inactive) | 0.974 (inactive) | 1.01 (inactive) | 1.01 (inactive)
